Out of some 190,000 compounds screened, about 3,100 (1.6%) were called active. Cut-off read from the data, not from the text of the source: active = fold change above about 3.3; inconclusive = no clear call, values can overlap the other calls; inactive = below that. This excerpt belongs to a sample that is enriched for actives.

This assay can be described thus: NF-kB upregulation, human neuronal cells – cell-based, HTS, primary screen (AID 1239). Particulars: NF-kB reporter expression, at 12.5 µM, stronger effect = higher value.
Take `CCOC(=O)c1ccc(NC2Nc3cc(C)nn3S2)cc1` (stereo unspecified): the fold change is 1.14 (inactive). With `CCCOc1ccccc1C1CC(=O)Nc2cc3c(cc21)OCO3` (stereo unspecified) the figure was 3.71 (active). Consider `COc1ccccc1CNC(=O)c1ccc(SC)cc1OC`, for which the fold change was 1.42 (inactive).

In the case of `N/C(=N\OC(=O)CCc1ccccc1)c1cccnc1`, the fold change is 1.31 (inactive). The result for `Nc1ncc(-c2cc3ccccc3oc2=O)s1` reads 3.48 (active).

On to `Cc1ccc(S(=O)(=O)Nc2nc3ccccc3s2)cc1[N+](=O)[O-]`, for which the fold change is 1.51 (inactive).

For the compound `CCCOc1ccc(C(=O)NCCc2ccccc2)cc1`, the fold change is 6.46 (active).

As to `O=c1oc2c(CN3CCCCC3)c(O)ccc2c2c1CCCCC2`, the fold change was 1.01 (inactive). With `CN(C)c1ccnc2sc3c(=O)n(Cc4ccccc4)cnc3c12` the figure was 0.86 (inactive); with `O=C(Nc1ccc(Oc2ccccc2)cc1)c1ccco1`, 4.89 (active).

On to `O=C(/C=C/c1ccc2c(c1)OCO2)NCc1cn2cc(Cl)ccc2n1`, for which the fold change was 1.09 (inactive).

Take `COC(=O)c1nc2ccccc2s1`: the fold change is 0.91 (inactive). Turning to `O=C(Nc1nnc(CCc2ccccc2)s1)C1CCCO1` (stereo unspecified), the fold change is 1.38 (inactive). Turning to `COc1ccccc1N1CCN(/N=C\C(Br)=C\c2ccccc2)CC1`, the fold change was 1.33 (inactive). The result for `O=C(c1cccc(C(=O)N2CCc3ccccc32)n1)N1CCc2ccccc21` reads 0.82 (inactive). With `O=C(Nc1cccn(Cc2ccccc2Cl)c1=O)NC1CCCCC1`, the fold change is 1.26 (inactive).

Take `COc1ccccc1OCc1nc2ccccc2s1`: the fold change is 4.3 (active). With `COc1ccc(Nc2ncc(F)c(N3CCOCC3)n2)cc1` the figure was 3.96 (active); with `COc1cc2c(cc1OC)CN(C(=O)c1cc(=O)c3ccccc3o1)CC2`, 0.82 (inactive); with `COc1ccc(-c2nc3cnccn3c2NC(C)(C)CC(C)(C)C)cc1O`, 0.68 (inactive). With `O=C(Nc1ccc(Cl)cc1)C1c2cccc[n+]2CC(=O)N1Cc1ccc2c(c1)OCO2` (stereo unspecified) the figure was 1.64 (inactive); with `O=C(Nc1ccn(Cc2ccccc2)n1)c1n[nH]c([N+](=O)[O-])c1Cl`, 3.79 (active); with `COc1ccc(-n2ncc3c(N4CCCc5ccccc54)ncnc32)cc1`, 1 (inactive). With `Clc1ccc(-c2csc(-c3ccncc3)n2)cc1` the figure was 1.8 (inactive). As to `Cn1cc(CCC(=O)N2CCCC(C(=O)c3ccc(C(C)(C)C)cc3)C2)cn1` (stereo unspecified), the fold change was 0.83 (inactive). With `Cc1ccc(-c2cn(S(=O)(=O)c3cccc([N+](=O)[O-])c3)nc2N)cc1` the figure was 1.2 (inactive); with `Cc1cccc2c(=O)n3c(nc12)CCCCC3`, 1.11 (inactive); with `CCC(C)(NC(=O)c1ccccn1)C(=O)NC1CCCCC1` (stereo unspecified), 1.15 (inactive). In the case of `COc1cc(OC)c(C2=NOC(C(=O)Nc3c(C)n(C)n(-c4ccccc4)c3=O)C2)cc1Cl` (stereo unspecified), the fold change is 0.97 (inactive). Consider `CSCC(=O)N1CCCC(C(=O)c2cc(F)ccc2F)C1` (stereo unspecified), for which the fold change is 1.18 (inactive).

For `Cc1cc(NC(=O)CSCc2ccccc2C)no1`, the fold change was 1.25 (inactive). On to `CN(C)c1ccc(C2Nc3ccccc3C(=O)N2NS(=O)(=O)c2ccccc2)cc1` (stereo unspecified), for which the fold change is 0.87 (inactive). With `CC1(C)C2CC=C(/C=N/NC(=O)C3CC3)C1C2` (stereo unspecified) the figure was 1.13 (inactive); with `O=C(Cc1ccccc1)NC(=S)Nc1ccc(N2CCCCC2)cc1`, 1.04 (inactive); with `Cc1c(CN2CCCC(C(=O)c3cccc(Cl)c3)C2)c(=O)n(-c2ccccc2)n1C` (stereo unspecified), 1.12 (inactive). With `O=C(CSc1nc2ccccc2[nH]1)c1cccs1` the figure was 3.8 (active); with `O=C1CCCC2=C1C(c1cccs1)CC(=O)N2c1ccc(F)cc1` (stereo unspecified), 1.01 (inactive). The result for `Cc1ccc(-c2nc3ccccc3[nH]2)cc1NC(=O)c1sc2ccccc2c1Cl` reads 0.76 (inactive). Regarding `O=C(O)c1ccc(NC(=O)C2CCCCC2)cc1`, the fold change was 1.04 (inactive).

Turning to `COc1ccc(NC(=O)c2ccc(OC)cc2)cc1`, the fold change was 4.29 (active).

`Cc1ccc(N(NC(=O)C(C)(C)O)C(=O)c2ccccc2)cc1C`: the fold change is 1.37 (inactive). The result for `CC1CN/C(=C\C(=O)c2ccc(Br)cc2)C(=O)N1` (stereo unspecified) reads 4.31 (active). The result for `O=C(Nc1cccc([N+](=O)[O-])c1)Nc1ccc(Cl)cn1` reads 0.9 (inactive); that for `O=C(CSc1nnc2ccccn12)c1ccccc1`, 1.88 (inactive); that for `Cc1nn(C)c(C)c1Sc1ccccc1N`, 0.93 (inactive). With `Cc1nc(N2CCC(C)CC2)c2c(C)c(C(=O)Nc3cc(F)ccc3C)sc2n1`, the fold change was 0.88 (inactive).

Take `Cc1ccc(NC(=S)Nc2ncccc2C)c(C)c1`: the fold change was 3.74 (active). As to `COCCNC(=S)N1CCC(NC(=O)C23CC4CC(CC(C4)C2)C3)CC1`, the fold change is 0.98 (inactive). With `NS(=O)(=O)c1ccc(Nc2nc(-c3ccccc3)cs2)cc1` the figure was 1.18 (inactive); with `CCOC(=O)C1(Cc2ccccc2C(F)(F)F)CCN(C(=O)c2cc(C)n(C)n2)CC1`, 1.81 (inactive); with `C=CCn1c(-c2sc(-c3ccccc3)nc2C)n[nH]c1=S`, 1.29 (inactive).

On to `CNc1nc(Nc2ccc(C)c(Cl)c2)nc(N)c1[N+](=O)[O-]`, for which the fold change is 5.21 (active). For `COc1cccc(NC(=S)N(Cc2ccc(C)cc2)Cc2ccccn2)c1`, the fold change is 1.01 (inactive). The result for `COCCNC(=O)C(c1ccc(O)cc1)N(C(=O)CCC(=O)Nc1nccs1)c1ccc(C)cc1` (stereo unspecified) reads 0.99 (inactive); that for `NC(=O)c1ccc(NC(=O)COC(=O)C(Cc2ccccc2)NC(=O)c2ccccc2)cc1` (stereo unspecified), 0.99 (inactive); that for `Fc1ccc2nc(Nc3nc4c(s3)CCCC4)sc2c1`, 3.04 (inactive). With `CN1CCC(OC(=O)COc2ccc(Cl)cc2Cl)CC1` the figure was 1.16 (inactive); with `Cc1ccc(NC(=S)NC(=O)c2ccc(-c3ccccc3)cc2)c(C)c1`, 1.18 (inactive); with `COc1ccc(O)c(C(=O)c2cnc3c(c2)c(-c2ccc(F)cc2)c(C#N)c(=O)n3C)c1`, 0.93 (inactive). As to `Cc1nnc(SCC(=O)N2CCc3ccccc32)n1-c1ccccc1`, the fold change was 1 (inactive).

As to `CCOC(=O)Cc1csc(NC(=O)COc2ccc3c(C)cc(=O)oc3c2)n1`, the fold change is 0.61 (inactive).

Turning to `CCCCC(CC)CNC(=O)C(=O)C1C(=O)Nc2ccccc21` (stereo unspecified), the fold change was 1.17 (inactive).

In the case of `CN1CCN(CC#CCC2(O)c3ccccc3-c3ccccc32)CC1`, the fold change was 1.01 (inactive).

`CC(=O)c1sc(NC(=O)c2ccc(C)cc2)nc1C`: the fold change is 3.36 (active). With `CCOc1cc(NC(=S)NCc2ccco2)c(OCC)cc1NC(=O)c1ccco1` the figure was 1.12 (inactive); with `CC1CN(CCCOc2ccccc2-c2ccccc2)CC(C)O1` (stereo unspecified), 1.16 (inactive). With `Cc1ccc2c(c1)C(O)(CC(=O)c1cccc(-n3cccc3)c1)C(=O)N2` (stereo unspecified) the figure was 1.11 (inactive); with `Cc1ccc(S(=O)(=O)N(NC2=NS(=O)(=O)c3ccccc32)C(=O)c2ccccc2)cc1`, 1.06 (inactive); with `O=c1oc2ccccc2cc1-c1csc(Nc2ccc(O)cc2)n1`, 7.39 (active). The result for `CC(=O)c1ccc(N=C2SCCCN2C(=O)C2CCCCC2)cc1` reads 1.75 (inactive); that for `Cc1ccc(-c2cn3cc(C)ccc3n2)cc1`, 0.56 (inactive); that for `Cc1csc(NC(=O)NC2(C(F)(F)F)Oc3ccccc3O2)n1`, 5.29 (active).

For `OCC1(Cc2ccccc2C(F)(F)F)CCN(Cc2cccc3cnccc23)CC1`, the fold change was 0.85 (inactive). The result for `COCCNc1nc2nonc2nc1N1CCCC1c1nccs1` (stereo unspecified) reads 1.05 (inactive). Regarding `CCOC(=O)c1c(NC(=O)C2CC=CCC2C(=O)O)sc(C)c1CC` (stereo unspecified), the fold change was 0.88 (inactive). On to `Clc1ccc(-c2nnc(SCc3nc4ccccc4s3)o2)cc1`, for which the fold change is 1.18 (inactive).

On to `C/C(=N\Nc1nc2ccccc2[nH]1)c1cccs1`, for which the fold change is 5.42 (active). With `O=C(COc1ccc([N+](=O)[O-])cc1)Nc1ccc(N2CCCC2)cc1` the figure was 1.07 (inactive). The result for `CC1CCN(C(=S)c2cccc(O)c2)CC1` reads 1.37 (inactive); that for `O=c1c2c(nc3n1CCCCC3)sc1c(O)cccc12`, 4.86 (active). With `CC1CCN(S(=O)(=O)c2ccc3ncn(CC(=O)N(C)C4CCCCC4)c(=O)c3c2)CC1` the figure was 0.79 (inactive).

For `Cc1cc(C(=O)NCCCc2ccccc2)no1`, the fold change was 1.33 (inactive). With `O=C(OCC(=O)c1cccs1)c1ccc([N+](=O)[O-])o1`, the fold change is 0.88 (inactive). The result for `Cc1cc(N)n2nc(-c3ccc(C(C)(C)C)cc3)cc2n1` reads 5.07 (active); that for `Cc1cccc(NC(=S)NCCc2ccc(F)cc2)c1C`, 1.04 (inactive); that for `C/C(=N/O)c1ccc(N2C(=O)C3C4C=CC(C3C2=O)C2C3C(=O)N(c5ccc(/C(C)=N/O)cc5)C(=O)C3C42)cc1` (stereo unspecified), 1.33 (inactive).

Regarding `COc1ccc(-c2cc(C)nc3nc(N)nn23)cc1`, the fold change is 1.23 (inactive).

As to `COc1ccc(C(=O)CSc2nnnn2C)c(OC)c1`, the fold change was 1 (inactive). The result for `COc1ccc(OC)c(S(=O)(=O)NCCC(C)C)c1` reads 1.13 (inactive); that for `NC(=O)Cc1nc2scc(-c3ccc(Cl)cc3)c2c(=O)[nH]1`, 0.99 (inactive). With `CCn1c(CSCc2c(Cl)cccc2Cl)n[nH]c1=S` the figure was 1.06 (inactive). `Cc1cccc(CSc2nnc(NC(=O)CSc3nnc(C)s3)s2)c1`: the fold change is 1.18 (inactive).

As for `COc1ccc(CCNc2nc(-c3cccc(NC(C)=O)c3)cs2)cc1OC`, the fold change is 0.5 (inactive). As to `COc1ccc(-c2cn3ccsc3n2)cc1`, the fold change was 5.24 (active).

As for `CCCNS(=O)(=O)c1ccc(CCC(=O)N2CCCC2)cc1`, the fold change was 1.25 (inactive). The result for `Cc1ccc(-c2nnc(-c3ccc(NC(=O)c4cccs4)cc3)o2)cc1` reads 1.45 (inactive); that for `Fc1ccccc1/C=C1\CCCC2=C1Nc1ncnn1C2c1ccccc1F` (stereo unspecified), 4.05 (active). On to `COc1ccc(-n2ncc3c(N4CCc5ccccc54)ncnc32)cc1`, for which the fold change is 0.87 (inactive). `CC(C)C(=O)Nc1ccc2oc(=O)ccc2c1`: the fold change was 1.14 (inactive).

Regarding `Cn1c(=N)n(CC(O)c2cccs2)c2ccccc21` (stereo unspecified), the fold change is 1.08 (inactive). As for `COc1ccc(-c2nnc3ccc(SCc4ccccc4)nn23)cc1`, the fold change is 0.97 (inactive).
